This is an account of results in ChEMBL document CHEMBL4513146, “CO-ADD screening of Karazin Kharkiv National University (Ukraine) compounds”.

Each structure is given as a SMILES string. Measured potencies and affinities stand elsewhere.

For one assay, the system named is Klebsiella pneumoniae. The conditions noted are these: Concentration 32 ug.mL-1;; ASSAY_TEST Inhibition of Bacterial Growth; detection method Absorption (OD600); MEDIA CAMHB; plate type 384well; NBS; CORNING #3640; time 18 hr.
For another assay, the system named is Candida albicans. The conditions noted are these: Concentration 32 ug.mL-1; ASSAY_TEST Inhibition of Fungal Growth; detection method Absorption (OD530).
A further assay has as its system Cryptococcus neoformans. To be noted: Concentration 32 ug.mL-1; ASSAY_TEST Inhibition of Fungal Growth; detection method Resazurin; Absorption (OD600-OD570); plate type 384well; NBS; CORNING #3640. (In general: Resazurin is reduced to fluorescent resorufin, in cell work by metabolically active cells.)

What is called Inhibition is the relative decrease from the control value, in per cent.

With `CSc1cccc(NC(=O)Cn2nc3c(N4CCCC4)nccn3c2=O)c1`, the Inhibition was 1.74% in the assay on Klebsiella pneumoniae, 3.86% in the assay on Candida albicans and -5.38% with Cryptococcus neoformans.

Take `COc1cccc(CNC(=O)CSc2nnc3c(=O)n(-c4ccccc4)ccn23)c1OC`: the Inhibition is listed as 8.24% with Klebsiella pneumoniae, -1.2% with Candida albicans and -16.17% in the assay on Cryptococcus neoformans.

As to `O=c1c2sccc2n2c(=O)n(Cc3ccc(Cl)cc3)nc2n1Cc1cccs1`, the Inhibition is -1.66% with Klebsiella pneumoniae, 32.28% in the assay on Candida albicans and -17.8% in the assay on Cryptococcus neoformans.

Take `Cc1ccc(Oc2nccn3c(=O)n(CC(=O)NCc4ccccc4Cl)nc23)cc1`: the Inhibition was 6.19% with Klebsiella pneumoniae, 1.69% in the assay with Candida albicans and -7.33% with Cryptococcus neoformans.

Turning to `CCc1ccc(NC(=O)Cn2nc3n(Cc4cccs4)c(=O)c4sccc4n3c2=O)cc1`, the Inhibition in the assay with Klebsiella pneumoniae is 9.1%; in the assay with Candida albicans it was 35.62%; with Cryptococcus neoformans, -2.93%.

Regarding `Cc1ccc(NC(=O)Cn2nc3c4cc(-c5ccc(Cl)cc5)nn4ccn3c2=O)cc1C`, the figures for the Inhibition in the assay on Klebsiella pneumoniae, in the assay on Candida albicans and with Cryptococcus neoformans were 9.71%, 6.69% and -22.86%, respectively.

For `CCOC(=O)c1cccc(NC(=O)CSc2nc3ccccc3n3c(C(C)C)nnc23)c1`, the Inhibition is 16.4% with Klebsiella pneumoniae, 0.96% with Candida albicans and -15.16% with Cryptococcus neoformans.

As for `COc1ccc(NC(=O)Cn2nc3c(Sc4ccccc4)nccn3c2=O)cc1OC`, the Inhibition in the assay on Klebsiella pneumoniae is recorded as 6.09%; in the assay on Candida albicans, 1.58%; with Cryptococcus neoformans, -22.41%.

With `NC(=O)Cn1nc2n(CCC(=O)NC3CCCCC3)c(=O)c3ccccc3n2c1=O`, the Inhibition with Klebsiella pneumoniae is given as 14.53%; in the assay with Candida albicans it was 0.47%; in the assay on Cryptococcus neoformans it was -26.54%.

In the case of `COc1ccc(NC(=O)C(C)Sc2nnc3c(=O)n(-c4ccc(C)c(C)c4)ccn23)cc1` (stereo not given), the Inhibition was 12.32% in the assay on Klebsiella pneumoniae, -1.2% in the assay on Candida albicans and -9% in the assay on Cryptococcus neoformans.
